This passage reports Potency results from PubChem BioAssay (NCATS).

Results filed as inconclusive are left out. Activity calls are given as the source filed them. Calls come from the whole dose curve; as a rule, active = well fitted inhibition curve with a large enough effect; inconclusive = small, poorly fitted or top-dose-only effect; inactive = flat fitted curve, though single readings scatter.

Common to all, as to assay: qHTS profiling for inhibitors of Plasmodium falciparum proliferation (AID 504749); note: nearly all actives have a fitted effect of over 60% in size
What all share (settings): P. falciparum in erythrocytes, SYBR Green DNA, 72 h; series mostly up to 28.7 µM

The test system of one test is CP329. An outline of the steps: (§1)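 Readout was DNA-dye fluorescence from lysed cultures, ex 485/em 535 nm. Parasitized red cells had grown 72 h with compound; data scaled between 0.29 uM artemisinin and DMSO wells and corrected using vehicle-only plates.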
Another test relates to CP335. In a few lines: as §1
Another test has as its system DFO2036. In a few lines:
as §1

In a further test the test system is DIV14. An outline of the steps:
as §1

The next test concerns DIV17. An outline of the steps:
as §1

The next test relates to DIV30. In a few lines: as §1
Another test concerns Dd2. An outline of the steps:
as §1

The test system of another test is ECU. In a few lines: as §1
For the next test, the system named is FAB9. In a few lines: as §1
A further test has as its system GB4. In a few lines: as §1
In the next test the test system is HB3. In a few lines: as §1
The test system of a further test is ICS. In a few lines: as §1
A further test concerns N140. An outline of the steps: as §1
For a further test, the system named is P93_24. In a few lines: as §1
For another test, the system named is P94_40. In a few lines: as §1
The next test has as its system PAD. In a few lines:
as §1

The subject of a further test is PC15. An outline of the steps:
as §1

A further test deals with PC26. An outline of the steps:
as §1

A further test deals with PC49. In a few lines: as §1
A further test has as its system JCK. An outline of the steps: as §1
Potency is the fitted concentration of half-maximal effect.

On to `CO[C@H](C(=O)[C@@H](O)[C@@H](C)O)C1Cc2cc3cc(O[C@H]4C[C@@H](O[C@H]5C[C@@H](O)[C@H](O)[C@@H](C)O5)[C@@H](O)[C@@H](C)O4)c(C)c(O)c3c(O)c2C(=O)[C@H]1O[C@H]1C[C@@H](O[C@H]2C[C@@H](O[C@H]3C[C@](C)(O)[C@H](O)[C@@H](C)O3)[C@H](O)[C@@H](C)O2)[C@H](O)[C@@H](C)O1` (stereo partly drawn), for which the Potency with CP329 is 1690 nM (active); in the test on CP335, 151 nM (active); in the test with DFO2036, 112 nM (active); with DIV14 it was 601 nM (active); with DIV17, 675 nM (active); in the test on DIV30 it was 2390 nM (active). Moreover, the Potency in the test on Dd2 was 89.1 nM (active); with ECU it was 126 nM (active); with FAB9 it was 562 nM (active); with GB4 it was 675 nM (active); in the test with HB3 it was 100 nM (active); in the test on ICS, 79.4 nM (active). The Potency was 126 nM (active) with N140; 112 nM (active) in the test on P93_24; 112 nM (active) in the test with P94_40; 158 nM (active) in the test with PAD; 316 nM (active) in the test with PC15; 3010 nM (active) in the test with PC26. The Potency in the test on PC49 is 708 nM (active).
`O=C(O)CN(CCN(CC(=O)O)CC(=O)O)CC(=O)O`: the Potency result with CP329, with CP335, with DFO2036, in the test on DIV14, in the test on DIV17 and with DIV30 was “inactive” each time. The Potency entry in the test on Dd2, in the test with ECU, with FAB9, in the test on GB4, in the test on HB3 and in the test on JCK was “inactive” in each case. In addition, the Potency result with N140, with P93_24, in the test on P94_40, in the test with PAD, in the test with PC15 and with PC26 was “inactive” in each case. Moreover, the Potency entry in the test on PC49 is “inactive”.
Turning to `CCCCCCCC(=O)O`, the Potency result in the test on CP329, in the test with CP335, in the test on DFO2036, in the test with DIV14, in the test on DIV17 and in the test on DIV30 was “inactive” throughout. Further, the Potency entry in the test with Dd2, in the test on ECU, with FAB9, in the test with GB4, in the test with HB3 and in the test on ICS was “inactive” in each case. For the same compound, the Potency entry in the test with JCK, in the test on N140, in the test with P93_24, in the test on P94_40, with PAD and with PC15 was “inactive” each time. The Potency entry in the test with PC26 and with PC49 was “inactive” in each case.
`C=CCSSSCC=C`: the Potency entry in the test with CP329, in the test on CP335, in the test with DFO2036, in the test with DIV14, in the test with DIV17 and in the test with DIV30 was “inactive” each time. Further, the Potency entry in the test on Dd2, with ECU, in the test with FAB9, in the test with GB4, in the test on HB3 and in the test with ICS was “inactive” each time. In addition, the Potency entry in the test with JCK, in the test with N140, with P94_40, in the test with PAD, with PC15 and in the test on PC26 was “inactive” each time. The Potency entry in the test with PC49 is “inactive”.
As to `Nc1c(N=Nc2ccc(-c3ccc(N=Nc4cc(S(=O)(=O)O)c5ccccc5c4N)cc3)cc2)cc(S(=O)(=O)O)c2ccccc12`, the Potency result in the test on CP329, with CP335, in the test on DFO2036, in the test on DIV14, in the test on DIV17 and with DIV30 was “inactive” in each case. Besides, the Potency entry with Dd2, in the test with ECU, with FAB9, in the test with GB4, in the test on HB3 and in the test on ICS was “inactive” throughout. Further, the Potency entry with N140, with P93_24, in the test with P94_40, with PAD, in the test on PC15 and with PC26 was “inactive” throughout. Also, the Potency result in the test with PC49 was “inactive”.
With `CC1(C)C(C=C(Cl)Cl)C1C(=O)OCc1cccc(Oc2ccccc2)c1` (stereo not drawn), the Potency entry in the test with CP329, in the test on CP335, in the test with DFO2036, in the test with DIV14, with DIV17 and with DIV30 was “inactive” throughout. The Potency entry in the test with ECU, in the test on FAB9, in the test on GB4, in the test on HB3, in the test on JCK and in the test with N140 was “inactive” each time. The Potency entry in the test with P93_24, with P94_40, in the test on PAD, with PC15, in the test on PC26 and in the test on PC49 was “inactive” throughout.
On to `CC(C(=O)O)c1ccc(N2Cc3ccccc3C2=O)cc1` (stereo not drawn), for which the Potency result with CP329, in the test with CP335, in the test on DFO2036, in the test on DIV14, in the test with DIV17 and in the test on DIV30 was “inactive” each time. Further, the Potency entry with Dd2, in the test with ECU, in the test with FAB9, in the test on GB4, with HB3 and in the test with ICS was “inactive” each time. For the same compound, the Potency result with JCK, with N140, with P93_24, with P94_40, in the test with PAD and in the test on PC15 was “inactive” each time. The Potency entry in the test with PC26 and in the test on PC49 was “inactive” throughout.
In the case of `NC(=O)c1ncn(C2OC(CO)C(O)C2O)n1` (stereo not drawn), the Potency result in the test on CP329, with CP335, in the test with DFO2036, with DIV14, with DIV17 and in the test with DIV30 was “inactive” each time. Also, the Potency entry with Dd2, with ECU, in the test on FAB9, in the test with HB3, in the test on ICS and in the test on JCK was “inactive” in each case. Moreover, the Potency entry with N140, in the test on P93_24, in the test with P94_40, in the test with PAD, with PC15 and with PC26 was “inactive” each time. For the same compound, the Potency entry with PC49 is “inactive”.
